Shown are actives, neighbours in structure and some others; about 21% of the full set was active somewhere.
CHX counter – Cycloheximide Counterscreen for Small Molecule Inhibitors of Shiga Toxin; cell reporter, cycloheximide protein synthesis inhibition counterscreen; AID 2314, 2010; 300,000 tested, 12% active; max response, %; in the data active = max response mostly above about 13%, no sharp cut-off; inactive = mostly below about 14%; also: read at 38.3 µM for the half of the compounds with a filed dose; 0% is about no effect
Shiga inhibitor – A qHTS for Small Molecule Inhibitors of Shiga Toxin | Vero cells, Shiga toxin protein synthesis inhibition reporter | inhibition, % at 38.7 µM | 290,000 tested, 9.2% active | AID 2315, 2010; in the data active = inhibition mostly above about 28%, no sharp cut-off; inactive = mostly below about 43%; also: 0% is about no effect
Pf growth 96h – Primary qHTS for delayed death inhibitors of the malarial parasite plastid, 96 hour incubation | P. falciparum luciferase reporter growth, 96 h | Potency, µM (doses to about 28.7 µM), for the others: at the highest dose activity change, negative = inhibition, most hits filed as inhibitors | 320,000 tested, 6.9% active | AID 504834, 2011; also: potency is read from the fitted curve at half-maximal effect; % is scaled to controls: 0 for no effect and ±100 for the full control effect
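Infected RBCs, 2% Hct / 0.05% parasitemia final; luciferase-reporter P. falciparum; cpd 96 h, 37 C, 5% CO2; luciferase detection reagent; luminescence.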
HCV inhibitor – qHTS Assay for Inhibitors of Hepatitis C Virus (HCV). Huh7.5.1 HCVcc-Cre infection, luciferase reporter, 44 h. Potency, µM (series often up to 41.8 µM), without a hit: at the highest dose activity change, negative = inhibition, usual class: inhibitors. 340,000 tested, 3.4% active. AID 651820, 2012; also: potency is read from the fitted curve at half-maximal effect; % is scaled to controls: 0 for no effect and ±100 for the full control effect
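Cells seeded at 1,000/well and cultured 4 h, then compounds added followed by HCVcc-Cre virus (~0.5 moi). After 44 h further culture, luciferase substrate was added, plates held 15 min at room temperature, and luminescence read for 15 sec.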
HCMV inh – qHTS Assay for inhibitors of the human cytomegalovirus (HCMV); HFF cells, HCMV-luciferase reporter, 72 h; active compounds read low; activity change, negative = inhibition, % at 57.5 µM; 410,000 tested, 4.5% active; in the data active = activity change below about -60%; inconclusive = no clear call, values can overlap the other calls; inactive = above about -39%; also: % is scaled to controls: 0 for no effect and ±100 for the full control effect
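Steps: HFFs plated, 16 h 37C; compounds added; HCMV-luciferase added to MOI 1 PFU/cell; 72 h 37C; OneGlo reagent, 5 min room temperature; luminescence read, normalized to controls.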
Pf growth 48h – Primary qHTS for delayed death inhibitors of the malarial parasite plastid, 48 hour incubation | P. falciparum luciferase growth in erythrocytes, 48 h | Potency, µM (top dose mostly 28.7 µM), without a hit: at the top dose activity change, negative = inhibition, actives largely listed as inhibitors | 310,000 tested, 5.9% active; also: potency is read from the fitted curve at half-maximal effect; % is scaled to controls: 0 for no effect and ±100 for the full control effect
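Here the parasites carry a stable luciferase gene and grow inside erythrocytes in Albumax-based RPMI medium with compound for one erythrocytic cycle. Activity is scored as loss of luminescent signal.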
* = called active by the depositor; i = inactive; ? = inconclusive; . = not tested or not shown; [ ] = remark or other dose. Unless noted, calls follow the shape of the dose curve; as a rule, active = well fitted inhibition curve with a large enough effect; inconclusive = small, poorly fitted or top-dose-only effect, or another doubt; inactive = no such curve, though single readings can be large or run the other way.

SMILES	CHX counter	Shiga inhibitor	Pf growth 96h	HCV inhibitor	HCMV inh	Pf growth 48h
Cc1cccc([C@@H]2[C@@H]3C(=O)N(Cc4ccccc4)C(=O)[C@@H]3[C@]3(Cc4ccc(Cl)cc4)C(=O)N(c4ccccc4)C(=O)N23)c1	1	-8	?	2%	6	?
CN=CC1=C(O)C(C(=O)OC)C(C)(C)CC1=O (centres undefined)	-4	-10	-7%	32%	-19	25%
Cc1cccc2sc(NNC(=O)c3ccc(S(=O)(=O)N4CC(C)CC(C)C4)cc3)nc12 (centres undefined)	-3	-3	2.9µM*	?	-99*	?
CN(CC(=O)Nc1ccc(Cl)c(C(F)(F)F)c1)C(=O)Cc1n[nH]c(=O)c2ccccc12	.	.	?	?	-73*	-18%
O=C(CSc1nc2ccccc2c(=O)n1-c1ccc(F)cc1)Nc1ccc(Cl)c(S(=O)(=O)N2CCOCC2)c1	-3	-15	5.9µM*	-4%	-34	9.3µM*
COc1cc(OC)cc(C(=O)NC(=S)Nc2ccc(N3CCCC3)cc2)c1	2	-9	6%	-11%	-25	?
CC1(C)[C@@H](O)CC[C@]2(C)C3C(O)C=C4[C@H]5C[C@@](C)(C(=O)O)CC[C@]5(C)CC[C@]4(C)[C@]3(C)CC[C@@H]12 (some centres undefined)	-5	-3	5%	.	.	44%
CCOc1ccc(-n2nc3ccc(NC(=O)Cc4ccccc4)cc3n2)cc1	.	.	.	.	-107*	.
CCC(C(=O)Nc1cccc(Cl)c1C)n1nc(C)c2sc3ccccc3c2c1=O (centres undefined)	.	.	.	.	-10	.
Cc1ccc(CN=C(Nc2ccccc2)NC2CCCCC2)cc1	-3	7	?	-2%	-21	10µM*
Cc1c(CCO)c(=O)n2c([nH]c3ccccc32)c1C#N	-3	-5	-3%	7%	-5	.
CCCC(NS(=O)(=O)c1ccc(-c2ccc(=O)[nH]n2)s1)c1cccs1 (centres undefined)	23*	23*	?	-20%	-39	4%
Cc1ccc2nc(SCc3nc4ccccc4c(=O)[nH]3)[nH]c2c1	27*	69*	?	12%	23	35%
C[C@H](CO)N1C[C@H](C)[C@@H](CN(C)S(=O)(=O)c2ccccc2F)OCc2cnnn2CCCC1=O	.	.	.	.	-4	.
CCN1CCN(C(=O)CN(CC)S(=O)(=O)c2ccc(Cl)cc2)CC1	-2	-8	10%	16%	7	17%
COc1cc(/C=N/Nc2snc(SC)c2C#N)cc(OC)c1OC	-2	-16	.	?	-86*	4%
O=C(NCCCc1ccccc1)c1ccc(Br)o1	31*	53	.	-1%	-3	5%
O=C(Cn1cnc2cc([N+](=O)[O-])ccc2c1=O)Nc1cccc(S(=O)(=O)N2CCCCC2)c1	.	.	.	5.6µM*	?	.
Cc1cc(O)c(-c2cc(C(=O)Nc3cccnc3)[nH]n2)cc1C	43*	52*	2.1µM*	-4%	51	2.6µM*
COc1ccc(/C=C/C(=O)Oc2cccc(/C=N/NC(=O)Cc3ccc(Br)cc3)c2)cc1	49*	89*	?	-13%	-33	?
S=C(Nc1ccccc1)c1ccccn1	47*	80*	?	1%	-15	52%
COc1ccc(-c2ccc(C3C(C#N)=C(N)Oc4n[nH]c(C)c43)o2)cc1 (centres undefined)	23*	20	13%	-16%	-4	56%
Fc1ccc(-c2nnc(-c3ccc(F)cc3)o2)cc1	28*	26	?	6%	97	100%
CCOc1ccc(/C=C/C(=O)N(CC)CC(=O)Nc2c(F)cccc2F)cc1OC	.	.	.	.	32	.
S=C(Nc1ccc(Nc2ccccc2)cc1)Nc1ccccn1	37*	100*	-35%[5.75 µM]	10µM*	-95*	?
SMILES	CHX counter	Shiga inhibitor	Pf growth 96h	HCV inhibitor	HCMV inh	Pf growth 48h
CCOC(=O)CC1COCCN1C(=O)c1cc(COc2ccccc2SC)on1 (centres undefined)	.	.	.	.	3	.
CCc1ccc(-n2nc(C)c3c(C(=O)Nc4cc(C)ccc4C)cc(C)nc32)cc1	.	.	.	.	3	.
CCOc1ccc(CCNC(=O)c2ccc3[nH]c(C)c(C)c3c2)cc1	.	.	.	.	0	.
CSc1cccc(NC(=O)Cn2c3ncccc3c(=O)n2-c2ccc(C)cc2)c1	.	.	.	.	-21	.
Cc1coc2cc3oc(=O)c(CCC(=O)NCc4ccccn4)c(C)c3cc12	5	10	-4%	1µM*	-28	?
Fc1cccc2sc(Nc3nc4c(F)cccc4s3)nc12	63*	38*	?	6%	207	72%
CCOC(=O)c1ccc(N2Cc3ccccc3C2=N)cc1	34*	126*	69%	5%	-5	.
COc1ccccc1NC(=S)NNC(=O)c1nn(C)c(C)c1Cl	34*	30	13%	18%	5	.
Cc1cc2oc(C(=O)Nc3sc4c(c3C(=O)NCC3CCCO3)CCCC4)cc(=O)c2cc1C (centres undefined)	.	.	.	.	-4	.
Cc1ccccc1-c1ccc(C(=O)Nc2cccc(F)c2)o1	47*	50*	-61%	-27%[8.37 µM]	58	-16%
O=c1c(Cc2ccc(F)cc2)c(O)ccn1C1CC1	5	9	-13%	13%	-10	5.2µM*
COc1ccc(-c2cc(C(=O)Nc3ccc(Cl)cc3Cl)c3ccccc3n2)cc1OC	-1	-7	1%	-28%	-31	?
COC(=O)c1cc2sc(Cl)cc2n1Cc1cc(C)ccc1C	.	.	.	.	10	.
Cc1ccc(S(=O)(=O)N(C)CCCC(=O)N2CCCCC2)cc1	-3	.	297%	4%	-15	-2%
CN(C)c1ccc(/C=C/c2nnnn2-c2ccccc2)cc1	61*	108*	13µM*	-15%	21	196%
CC(=O)C1=NN(c2ccccc2)C(c2cccs2)N1c1ccc(N(C)C)cc1 (centres undefined)	15	15	2.1µM*	?	-80*	.
COc1ccc(OC)c(CNC(=O)Nc2cn(CC(C)C)c(=O)c3ccccc23)c1	.	.	.	.	-5	.
Cc1noc(C)c1COC(=O)c1ccc2ccccc2n1	5	7	2%	0%	48	15%
Cc1ncsc1CCOC(=O)c1ccc([N+](=O)[O-])cc1	25*	41*	9%	-8%	-5	23%
CCCOc1cccc(C2c3c(oc4ccc(F)cc4c3=O)C(=O)N2c2nc(C)c(C(C)=O)s2)c1 (centres undefined)	.	.	.	.	-16	.
Cc1ccc(CNS(=O)(=O)c2ccc3c(c2)CCN3C(=O)C2CCC2)cc1	-1	-2	13µM*	7%	-23	18%

High-throughput results as filed in PubChem BioAssay.
